Data on four compounds can be found in PubChem BioAssay.

Test [1] can be described thus: yeast TOR pathway RPL19A-GFP modulators, primary screen, cell-based, S. cerevisiae, multiplex flow cytometry (AID 1862; in the data active = percent of DMSO control GFP below about 86%;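 note: lower values mimic rapamycin by blocking the RPL19A rise seen in DMSO cells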). Conditions: S. cerevisiae RPL19A-GFP strain, flow cytometry fluorescence, 3 h; at 10 µM; stronger effect = lower value.
Test [2] is described as follows: modulators of MEP2-GFP levels in yeast, primary screen, S. cerevisiae, multiplex flow cytometry (AID 1867;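 active = GFP response, as percent of the DMSO control, above the screen-wide mean plus 3 SD, about 139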;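 note: median GFP channel fluorescence of barcode-gated MEP2-GFP cells measured by flow cytometry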). Conditions: S. cerevisiae MEP2-GFP strain, 3 h, at 10 µM, stronger effect = higher value, 100% means same as DMSO wells.
The nature of test [3]: modulators of CIT2-GFP expression in yeast, primary screen, S. cerevisiae, GFP fusion, multiplex flow cytometry (AID 1870;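 active = percent response above a set limit, the screen-wide mean plus 3 SD, cut at about 130% in these data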;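 note: barcoded CIT2-GFP strain pooled with four other GFP strains with rapamycin as positive control; median GFP fluorescence per well over plate mean of DMSO wells so 100% = DMSO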). Conditions: 3 h, at 10 µM, stronger effect = higher value.
Test [4] in a line: modulators of LAP4-GFP expression in yeast, primary screen, S. cerevisiae, multiplex flow cytometry (AID 1873;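 active = GFP signal, as percent of the solvent control, above the screen mean plus 3 SD, about 149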). To be noted: 3 h, at 10 µM, stronger effect = higher value.
The nature of test [5]: modulators of AGP1-GFP expression in yeast TOR pathway, primary screen, cell-based, multiplex flow cytometry, S. cerevisiae (AID 1887;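 active = GFP signal above the screen-wide mean plus 3 SD, that is over about 124.5% of the solvent control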;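 note: AGP1-GFP fusion strain of S. cerevisiae within a five-strain barcoded multiplex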). To be noted: 3 h, at 10 µM, stronger effect = higher value.
Test [6] is described as follows: inhibitors of CD8+ T cell-vesicle binding, pilot screen, LFA-1/ICAM-1 modulator project, MLPCN validation set, flow cytometry (AID 2523;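 active = response below a set limit, under 55% cells CD8-positive and vesicle-bound, and CD8 cells' 90th-percentile brightness under 279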;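 for vesicle binding response: mean PE anti-B7-1 fluorescence of CD8+ cells relative to row control; 100% = QL9-loaded vesicles with DMSO vehicle in the same plate row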). Conditions: 2C mouse CD8+ T cells, at 7 µM, stronger effect = lower value; double positive events: measured here: CD8+/vesicle+ event percentage.
The target of test [7] is Integrin beta-1 (Homo sapiens) + Integrin alpha-4 (Homo sapiens) (UniProt P13612+P05556). Briefly: inhibition of HUTS-21 binding to VLA-4, pilot screen, VLA-4 allosteric modulator project, U937 cells, HUTS-21 mAb, flow cytometry, validation set (AID 2674;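 active = inhibition above 50%, about 3 SD of the validation set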;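 note: antibody binding induced by the VLA-4 ligand LDV present at three times its Kd; 0% = LDV ligand with antibody and no compound and 100% = antibody without LDV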). Conditions: HUTS-21 LIBS mAb binding, at 6.7 µM, stronger effect = higher value, binding induced by LDV ligand.
The nature of test [8]: superoxide lowering in aged yeast cells, pilot screen, validation compound set (AID 2706;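 active = superoxide response below 65% of plate, a cut near 3 SD across the whole screen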;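 note: yeast exposed to compound for one week at 30 degrees C before staining; 100% = mean of all compound wells on the same plate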). Conditions: S. cerevisiae aging, superoxide DHE fluorescence; at 10 µM; stronger effect = lower value.
The target in test [9] is Beta-adrenergic receptor kinase 1 (Homo sapiens) (UniProt P25098). Kind of test: GRK2 binders displacing RNA aptamer, biochemical, validation, human GRK2, bead flow cytometry (AID 488806;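 active = aptamer binding inhibition above 30%, about 3 SD of noise from non-fluorescent compounds; inactive = inhibition at or below 30%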). To be noted: bead-bound GRK2, FAM-aptamer displacement, at 10 µM, stronger effect = higher value.
In test [10] the target is Beta-2 adrenergic receptor (Homo sapiens) (UniProt P07550). Kind of test: beta2AR agonists driving receptor internalization, pilot screen, cell-based, FAP fluorogen, flow cytometry, validation set (AID 504459).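 Note: agonist-driven loss of surface beta2AR via internalization measured by FAP dye flow cytometry.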 To be noted: Am2.2-beta2AR cells, FAP surface receptor flow cytometry; at 10 µM; stronger effect = higher value.
Test [11] addresses AP-2 complex subunit beta (Homo sapiens) (UniProt P63010). Kind of test: inhibitors of arrestin peptide binding to AP2, pilot screen, biochemical, validation set, GST-AP2 beads, flow cytometry (AID 504541;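 active = inhibition above 54%, about 3 SD of non-fluorescent compounds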;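 note: AP2 carries R879A mutation and is captured from E. coli lysate; bead-bound FITC arrestin peptide fluorescence measuring arrestin peptide binding to AP2; 0% = DMSO wells and 100% = excess unlabeled arrestin peptide control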). Conditions: FITC arrestin peptide, at 10 µM, stronger effect = higher value, AP2 beta2 appendage fragment, R879A mutant.
Test [12] can be described thus: yeast V-ATPase proton transport modulators, S. cerevisiae, pHLuorin, HTS validation (AID 504600; in the data active = response above about 15%;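 note: plate controls were DMSO for no effect and reference compound for full effect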). To be noted: S. cerevisiae pHLuorin cytosolic pH, at 10 µM, stronger effect = higher value.
Test [13] deals with anti-desmoglein-3 scFv antibody binding to human DSG3. Kind of test: inhibitors of anti-DSG3 scFv binding to DSG3, pilot screen, biochemical, validation compound set, bead-based, flow cytometry (AID 588368;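 active = binding below the plate cutoff, the plate median minus 3 SD, with a reading above zero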;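 note: signal is the median channel fluorescence of bead-bound GFP antibody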). To be noted: Protein G beads, DSG3-Fc, scFv-GFP binding, at 10 µM, stronger effect = lower value.
Test [14] in a line: inhibitors of fungal efflux pumps CDR1, CDR2, MDR1, pilot screen, validation compound set, multiplex, phenotypic (AID 588506;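 active = efflux inhibition above 0.42, the validation set average plus 4 SD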;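 note: Nile Red retained in cells so higher fluorescence means more efflux inhibition; 0 = negative control wells and 1 = enniatin B 25 µM full block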). Conditions: S. cerevisiae pump-expressing triplex, Nile Red efflux flow cytometry; at 10 µM; stronger effect = higher value; the pumps come from Candida albicans.
The target of test [15] is ATP-binding cassette sub-family B member 6 (Homo sapiens) (UniProt Q9NP58). Kind of test: ABCB6 transporter inhibitors, pilot screen, K562-ABCB6 cells, flow cytometry, validation set (AID 588550;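 active = inhibition above the screen-wide mean plus 3 SD, about 51%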;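 note: 0% = DMSO wells and 100% = benzethonium chloride 70 µM positive control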). Conditions: K562-ABCB6 porphyrin accumulation, 1 h, at 10 µM, stronger effect = higher value.
Test [16] is described as follows: promoters of myeloid differentiation in arrested cells, primary screen, cell-based, GFP/MAC1 double positive, flow cytometry, validation set (AID 588685;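 active = differentiation response of at least 50%, scaled between solvent and reference control, from cells with both markers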;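 note: compound exposure lasts four days before antibody staining and flow analysis; 0% = DMSO wells and 100% = 5 µM fulvestrant positive control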). Conditions: ER-HoxA9 marrow cells, stronger effect = higher value, normalized: vehicle 0, fulvestrant 100.

Records with an inconclusive call do not appear. Active and inactive are the calls of the source.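 Rule for the calls, unless noted: active = percent response above 42, roughly 3 SD of non-fluorescent test compounds; inactive = the rest.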

Sequence of Integrin beta-1 (Homo sapiens) + Integrin alpha-4 (Homo sapiens) (P05556 whole entry, looked up): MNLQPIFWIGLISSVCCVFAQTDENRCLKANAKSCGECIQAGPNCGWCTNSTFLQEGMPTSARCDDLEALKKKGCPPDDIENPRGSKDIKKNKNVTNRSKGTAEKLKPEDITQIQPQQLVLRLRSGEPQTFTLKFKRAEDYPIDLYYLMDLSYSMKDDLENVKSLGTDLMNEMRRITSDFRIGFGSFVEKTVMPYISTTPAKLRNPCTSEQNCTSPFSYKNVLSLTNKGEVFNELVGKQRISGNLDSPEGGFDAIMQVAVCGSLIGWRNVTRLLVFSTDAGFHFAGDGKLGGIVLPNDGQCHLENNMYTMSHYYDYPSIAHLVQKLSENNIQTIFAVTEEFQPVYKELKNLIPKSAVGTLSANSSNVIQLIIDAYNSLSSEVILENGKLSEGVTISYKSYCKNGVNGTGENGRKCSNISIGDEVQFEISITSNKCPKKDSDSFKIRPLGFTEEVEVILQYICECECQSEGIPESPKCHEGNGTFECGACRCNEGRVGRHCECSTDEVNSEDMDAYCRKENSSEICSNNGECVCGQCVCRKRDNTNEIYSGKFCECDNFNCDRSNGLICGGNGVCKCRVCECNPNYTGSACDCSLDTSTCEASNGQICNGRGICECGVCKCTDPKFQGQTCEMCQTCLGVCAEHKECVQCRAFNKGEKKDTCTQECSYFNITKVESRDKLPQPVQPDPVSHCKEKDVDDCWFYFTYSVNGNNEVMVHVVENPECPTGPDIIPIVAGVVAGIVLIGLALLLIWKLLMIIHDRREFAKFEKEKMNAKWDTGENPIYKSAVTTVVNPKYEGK
Sequence of Integrin beta-1 (Homo sapiens) + Integrin alpha-4 (Homo sapiens) (P13612 whole entry, looked up): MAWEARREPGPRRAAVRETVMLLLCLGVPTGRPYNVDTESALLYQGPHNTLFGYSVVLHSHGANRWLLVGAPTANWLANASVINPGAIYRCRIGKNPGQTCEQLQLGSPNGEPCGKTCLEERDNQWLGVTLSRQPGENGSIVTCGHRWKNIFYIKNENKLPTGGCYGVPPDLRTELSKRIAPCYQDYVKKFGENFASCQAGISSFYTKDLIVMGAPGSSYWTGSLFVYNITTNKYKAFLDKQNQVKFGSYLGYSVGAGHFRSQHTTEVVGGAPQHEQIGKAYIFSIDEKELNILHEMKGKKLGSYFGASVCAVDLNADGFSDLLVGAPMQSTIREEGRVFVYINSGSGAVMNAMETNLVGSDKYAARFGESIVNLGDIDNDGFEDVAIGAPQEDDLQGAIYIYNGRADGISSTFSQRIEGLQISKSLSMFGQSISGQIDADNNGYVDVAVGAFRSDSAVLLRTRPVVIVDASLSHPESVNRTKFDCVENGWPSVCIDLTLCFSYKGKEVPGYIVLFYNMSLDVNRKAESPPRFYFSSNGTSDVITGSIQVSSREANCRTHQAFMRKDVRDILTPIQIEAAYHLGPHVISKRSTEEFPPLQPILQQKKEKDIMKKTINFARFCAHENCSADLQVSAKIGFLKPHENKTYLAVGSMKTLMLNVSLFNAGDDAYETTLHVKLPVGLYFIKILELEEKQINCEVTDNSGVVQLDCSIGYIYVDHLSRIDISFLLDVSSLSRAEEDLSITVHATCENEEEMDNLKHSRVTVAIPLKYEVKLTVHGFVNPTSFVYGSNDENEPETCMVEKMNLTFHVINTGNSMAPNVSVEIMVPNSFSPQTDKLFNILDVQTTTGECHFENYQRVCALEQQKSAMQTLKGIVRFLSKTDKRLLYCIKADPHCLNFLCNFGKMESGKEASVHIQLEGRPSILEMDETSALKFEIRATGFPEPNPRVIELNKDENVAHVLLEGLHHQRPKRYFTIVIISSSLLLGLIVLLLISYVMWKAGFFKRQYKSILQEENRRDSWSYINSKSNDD
Sequence of ATP-binding cassette sub-family B member 6 (Homo sapiens) (Q9NP58 whole entry, looked up): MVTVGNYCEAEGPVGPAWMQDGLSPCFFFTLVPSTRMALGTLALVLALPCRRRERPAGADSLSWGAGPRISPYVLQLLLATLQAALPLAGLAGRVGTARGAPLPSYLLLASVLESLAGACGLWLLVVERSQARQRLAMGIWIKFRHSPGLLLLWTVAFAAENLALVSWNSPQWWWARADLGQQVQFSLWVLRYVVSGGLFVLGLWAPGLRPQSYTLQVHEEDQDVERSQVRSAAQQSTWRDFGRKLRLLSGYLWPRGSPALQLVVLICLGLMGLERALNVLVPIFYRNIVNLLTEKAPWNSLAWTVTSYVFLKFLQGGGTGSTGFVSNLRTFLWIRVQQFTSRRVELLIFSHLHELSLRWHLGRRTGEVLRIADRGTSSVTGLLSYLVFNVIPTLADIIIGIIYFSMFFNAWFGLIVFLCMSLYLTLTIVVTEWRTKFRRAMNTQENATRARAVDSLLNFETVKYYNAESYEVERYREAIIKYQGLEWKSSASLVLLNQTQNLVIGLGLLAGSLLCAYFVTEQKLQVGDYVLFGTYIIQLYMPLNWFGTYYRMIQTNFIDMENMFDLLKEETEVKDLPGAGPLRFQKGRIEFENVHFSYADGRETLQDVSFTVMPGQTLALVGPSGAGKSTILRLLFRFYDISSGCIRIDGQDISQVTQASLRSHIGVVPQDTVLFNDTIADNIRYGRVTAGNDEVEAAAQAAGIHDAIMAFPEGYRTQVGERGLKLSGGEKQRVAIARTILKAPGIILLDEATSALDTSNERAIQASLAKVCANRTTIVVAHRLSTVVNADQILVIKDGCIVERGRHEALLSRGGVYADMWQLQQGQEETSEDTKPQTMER
Sequence of Beta-2 adrenergic receptor (Homo sapiens) (P07550 whole entry, looked up): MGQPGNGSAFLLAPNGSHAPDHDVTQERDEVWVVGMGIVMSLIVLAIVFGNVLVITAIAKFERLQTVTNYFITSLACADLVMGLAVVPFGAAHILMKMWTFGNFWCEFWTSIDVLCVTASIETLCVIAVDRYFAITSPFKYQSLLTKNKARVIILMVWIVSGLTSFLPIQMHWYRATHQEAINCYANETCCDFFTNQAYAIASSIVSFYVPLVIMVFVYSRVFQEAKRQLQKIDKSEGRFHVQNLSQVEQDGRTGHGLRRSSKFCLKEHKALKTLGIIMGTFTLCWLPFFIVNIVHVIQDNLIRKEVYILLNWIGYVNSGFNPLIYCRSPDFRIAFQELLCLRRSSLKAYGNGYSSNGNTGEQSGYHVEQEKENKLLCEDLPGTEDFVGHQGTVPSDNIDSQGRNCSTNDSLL
Sequence of AP-2 complex subunit beta (Homo sapiens) (P63010 whole entry, looked up, the tested form may be a part, one chain of several): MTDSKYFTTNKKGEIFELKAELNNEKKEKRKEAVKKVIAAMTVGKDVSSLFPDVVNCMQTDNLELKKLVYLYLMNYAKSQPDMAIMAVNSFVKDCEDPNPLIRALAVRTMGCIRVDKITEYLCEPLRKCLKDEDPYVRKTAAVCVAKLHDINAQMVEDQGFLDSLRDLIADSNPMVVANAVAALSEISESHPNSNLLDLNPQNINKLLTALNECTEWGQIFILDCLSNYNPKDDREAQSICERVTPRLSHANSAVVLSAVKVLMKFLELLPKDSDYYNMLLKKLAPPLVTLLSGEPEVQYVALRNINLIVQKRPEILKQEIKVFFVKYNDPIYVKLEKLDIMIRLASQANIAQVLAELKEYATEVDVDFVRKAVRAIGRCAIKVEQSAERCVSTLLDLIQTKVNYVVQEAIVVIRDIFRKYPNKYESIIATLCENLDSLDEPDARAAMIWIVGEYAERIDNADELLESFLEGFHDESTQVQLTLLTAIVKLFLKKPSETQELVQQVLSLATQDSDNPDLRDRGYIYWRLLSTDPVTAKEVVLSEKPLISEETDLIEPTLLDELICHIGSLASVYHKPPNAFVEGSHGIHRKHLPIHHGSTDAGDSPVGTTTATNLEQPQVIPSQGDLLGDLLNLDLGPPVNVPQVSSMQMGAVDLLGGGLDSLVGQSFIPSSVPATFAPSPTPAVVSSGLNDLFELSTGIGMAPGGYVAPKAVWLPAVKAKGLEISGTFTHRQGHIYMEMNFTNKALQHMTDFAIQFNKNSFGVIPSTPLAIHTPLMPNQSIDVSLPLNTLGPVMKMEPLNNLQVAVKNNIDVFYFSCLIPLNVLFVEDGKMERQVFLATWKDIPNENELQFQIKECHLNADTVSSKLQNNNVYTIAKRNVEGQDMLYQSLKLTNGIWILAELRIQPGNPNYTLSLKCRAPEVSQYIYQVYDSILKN
Sequence of Beta-adrenergic receptor kinase 1 (Homo sapiens) (P25098 whole entry, looked up): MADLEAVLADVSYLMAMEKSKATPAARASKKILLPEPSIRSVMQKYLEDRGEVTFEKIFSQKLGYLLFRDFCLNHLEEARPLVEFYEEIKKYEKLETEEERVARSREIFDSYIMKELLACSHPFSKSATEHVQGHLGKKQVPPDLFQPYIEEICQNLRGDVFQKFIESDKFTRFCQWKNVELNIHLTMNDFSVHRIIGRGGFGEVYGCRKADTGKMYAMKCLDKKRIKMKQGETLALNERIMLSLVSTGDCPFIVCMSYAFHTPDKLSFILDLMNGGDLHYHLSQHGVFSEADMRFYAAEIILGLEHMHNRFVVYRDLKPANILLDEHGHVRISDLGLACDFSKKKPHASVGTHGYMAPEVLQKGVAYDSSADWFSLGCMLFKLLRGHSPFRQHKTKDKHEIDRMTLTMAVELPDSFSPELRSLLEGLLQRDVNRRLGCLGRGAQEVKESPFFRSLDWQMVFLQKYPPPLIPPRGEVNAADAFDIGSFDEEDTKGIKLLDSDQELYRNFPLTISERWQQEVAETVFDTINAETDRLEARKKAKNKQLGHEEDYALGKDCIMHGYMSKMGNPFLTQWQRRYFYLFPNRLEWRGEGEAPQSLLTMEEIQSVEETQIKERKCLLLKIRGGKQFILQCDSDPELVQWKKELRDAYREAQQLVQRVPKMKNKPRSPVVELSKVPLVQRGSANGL

Turning to `OC(C#CCN1CCCC1)(c1ccccc1)c1cccnc1` (stereo not drawn), in [1], the percent of DMSO control GFP was 98.9% (inactive). Also, the GFP response vs DMSO was 101% (inactive) in test [2] and 103% (inactive) in test [4]. For the same compound, the percent response of DMSO control in [3] was 98.3% (inactive). Moreover, the GFP response, % of DMSO in [5] is 107% (inactive). In [6], this compound showed a double positive events of 60.3%. Besides, the vesicle binding response in test [6] was 166% (inactive). In addition, the inhibition was 11.7% (inactive) in [7], -2.57% (inactive) in test [11] and -14% (inactive) in test [15]. For the same compound, the superoxide response (% of plate) in [8] was 83.2% (inactive). In addition, the aptamer binding inhibition in test [9] is 6% (inactive). The response in test [10] was -14.6% (inactive); in test [12], 1.86% (inactive). In addition, in test [13], the binding (% of control) was 108% (inactive). Also, the efflux inhibition (fraction of control) in test [14] was -0.09 (inactive). Also, in test [16], the differentiation response is 14.7% (inactive).
Regarding `CC12CN3CC(C)(CN(C1)C3c1ccc(Cl)cc1Cl)C2=O` (stereo not drawn), in test [1], the percent of DMSO control GFP was 103% (inactive). The GFP response vs DMSO in [2] was 98.3% (inactive); in test [4], 94.7% (inactive). In addition, in test [3], the percent response of DMSO control was 112% (inactive). The GFP response, % of DMSO in [5] was 104% (inactive). The compound also showed a double positive events in test [6] of 67.5%. For the same compound, the vesicle binding response in test [6] was 387% (inactive). For the same compound, the inhibition was 5.77% (inactive) in [7], -0.61% (inactive) in [11] and -3% (inactive) in [15]. The superoxide response (% of plate) in test [8] is 98.9% (inactive). In addition, in test [9], the aptamer binding inhibition is 4% (inactive). Further, the values for the response in [10] and in test [12] were -10.5% (inactive) and -0.6% (inactive), respectively. For the same compound, the binding (% of control) in test [13] was 95.1% (inactive). Moreover, in test [14], the efflux inhibition (fraction of control) was -0.01 (inactive). In addition, the differentiation response in [16] was -8.55% (inactive).
As for `Cc1ccc(-c2nnc(-c3ccc4c(c3)OCO4)o2)cc1`, in [1], the percent of DMSO control GFP is 103% (inactive). Moreover, the GFP response vs DMSO was 106% (inactive) in [2] and 121% (inactive) in test [4]. Further, in test [3], the percent response of DMSO control is 109% (inactive). In test [5], the GFP response, % of DMSO is 115% (inactive). For the same compound, the double positive events in [6] was 57.9%. Moreover, in [6], the vesicle binding response is 165% (inactive). The inhibition in test [7] is -2.82% (inactive); in test [11], 6.09% (inactive); in test [15] it was 2% (inactive). Besides, the superoxide response (% of plate) in [8] is 98.9% (inactive). Moreover, in test [9], the aptamer binding inhibition was -7% (inactive). The response in [10] is -16.4% (inactive); in test [12] it was 2.28% (inactive). The binding (% of control) in test [13] was 99.9% (inactive). Besides, the efflux inhibition (fraction of control) in test [14] is 0.04 (inactive). The differentiation response in test [16] was -0.06% (inactive).
`O=C(O)c1ccccc1C(=O)OCCCCOC(=O)c1ccccc1C(=O)O`: in test [1], the percent of DMSO control GFP is 104% (inactive). Also, the results for the GFP response vs DMSO in [2] and in test [4] were 85.6% (inactive) and 82.2% (inactive), respectively. Moreover, the percent response of DMSO control in test [3] is 105% (inactive). Also, the GFP response, % of DMSO in [5] is 98.6% (inactive). The double positive events in test [6] worked out at 64.9%. For the same compound, the vesicle binding response in test [6] is 1380% (inactive). For the same compound, the inhibition in [7] is -0.45% (inactive); in [11], -4.07% (inactive); in [15], 2% (inactive). The superoxide response (% of plate) in [8] is 88% (inactive). Moreover, the aptamer binding inhibition in test [9] was 6% (inactive). Further, the results for the response in test [10] and in [12] were -3.48% (inactive) and 1.28% (inactive), respectively. For the same compound, the binding (% of control) in test [13] was 92.7% (inactive). In addition, the efflux inhibition (fraction of control) in [14] was 0.21 (inactive). The differentiation response in [16] was 4.15% (inactive).
